Activity calls are given as the source filed them. Rule for the calls: active = hit-call score of the fitted dose curve at least 0.9, where 1 is the maximum; inactive = score below 0.9.

Read-out in the experiment: Early growth response protein 1 (EGR1) transcription factor, EGR1 (gene 1958)
Briefly: LTEA_HepaRG_EGR1: Life Technologies and Expression Analysis (LTEA) Assay for Early growth response protein 1 (EGR1) transcription factor using HepaRG (AID 2283490). The note with it: mRNA level, 48 h; actives raise or lower the signal. The method, then:
LTEA_HepaRG is a cell based, multiplexed-readout assay that uses HepaRG, a human liver cell line, with measurements taken at 48 hours after chemical dosing on a 96-well plate.LTEA_HepaRG_EGR1 is one of 102 assay component(s) measured in the LTEA HepaRG cell culture assay. It is a marker of Cell proliferation, survival, death.Data from the assay component LTEA_HepaRG_EGR1 was analyzed into 1 endpoint. This assay endpoint, LTEA_HepaRG_EGR1, was analyzed with bidirectional fitting relative to DMSO as the negative control and baseline of activity. Using a type of inducible reporter, measures of mRNA induction for gain or loss-of-signal activity can be used to understand regulation of transcription factor activity. To generalize the intended target to other relatable targets, this assay endpoint is annotated to the dna binding intended target family, where the subfamily is zinc finger.
A total of 1060 chemcials from the ToxCast library were tested in eight-point concentration-response experiments. Cell culture and cytotoxicity assays were conducted at Thermo Fisher Scientific's Custom Services facility (Madison, WI). A single lot of human HepaRG cells (Thermo Fisher Scientific, Frederick, MD) was used for the cell culture experiments. 96-well format collagen type I coated plates of human HepaRG cells were prepared using established methods. Briefly, cryopreserved HepaRG cells were thawed, plated at a density of approximately 100,000 cells/well in HepaRG Thaw, Plate, and General Purpose media (HPRG770, Thermo Fisher Scientific), and incubated for 48 hours. 0.5% DMSO was selected as vehicle control to balance the requisite need of DMSO in HepaRG cultures to maintain differentiation (for example, baseline metabolism, proportions of hepatocytes vs. cholangiocytes), while enabling further hepatic receptor pathway activation (for example, PXR and CAR) in response to chemical exposure. 48 hours after plating, the culture medium was replaced with HepaRG Serum-Free Incudtion Media. Cells were exposed to each test chemical in duplicate and maintained in CO2 incubators for another 48 hours. Chemical plates were thawed to room temperature and 200x concentrations of treatment groups were prepared. 8-point conentration-reponse curves were made with the highest exposure at 100 uM, followed by half-log dilutions, all in 0.5% DMSO. Each test plate contained variouse controls, induction positive controls (1mM phenobarbital), cytotoxicity positive controls ([…] aflatoxin B1), vehicle controls (0.5% DMSO), and total lysis controls (0.5% DMSO). Cell morphology images were taken using an Essen IncuCyte FLR automated microscope, with six 96-well plates imaged in about 24 minutes. Images were captured and exported and JPEG files. Spent culture media was transfered to black-well plates for the LDH assay, and remaining media was sorted at -80 C for later use. Cells were treated with RLT buffer and frozen until shipped for gene expression analysis. Total RNA was isolated from the cell suspension in 75 uL of Buffer RLT (Qiagen, Germantown, MD 20874) by Quintiles/Expression Analysis (Durham, NC) using a custom isolation procedure. Total RNA from each plate well was transferred to a preamplification plate. Fluidigm's 96.96 Dynamic ArrayTM (Fluidigm, Amsterdam, the Netherlands) technology was used for gene expression analyses by quantitative reverse transcription polymerase chain reaction (qRT-PCR, performed by Quintiles/Expression Analysis, Durham, NC)89. Standard TaqManTM Assays (Applied Biosystems/ThermoFisher Scientific, Foster City, CA) were used to assess the expression of 93 genes selected based on their selectivity and sensitivity to important hepatic receptors known to be modulated by environmental chemicals; importance in human hepatocyte functionality; and hepatotoxicity. […]
Take `C=CCOC(=O)C(C)(C)OC(=O)c1cc(-n2c(=O)cc(C(F)(F)F)n(C)c2=O)ccc1Cl`: the call was inactive. For `O=P(O)(O)CCCl`, the outcome was inactive. With `COP(=S)(OC)SCn1nnc2ccccc2c1=O`, the result was inactive. Consider `CCOc1cc(C(C)(C)C)ccc1C1COC(c2c(F)cccc2F)=N1` (stereo not given), for which the molecule was called inactive. For `Nc1c(Cl)c(F)nc(OCC(=O)O)c1Cl`, the molecule was classed as inactive.

Take `CSC(=O)c1c(C(F)F)nc(C(F)(F)F)c(C(=O)SC)c1CC(C)C`: the call was inactive. For `COc1ccc(-c2ccccc2)cc1NNC(=O)OC(C)C`, the outcome was inactive. As to `COC(=O)NS(=O)(=O)c1ccc(N)cc1`, the molecule was called inactive. Take `COC(=O)N(C(=O)N1CO[C@@]2(C(=O)OC)Cc3cc(Cl)ccc3C2=N1)c1ccc(OC(F)(F)F)cc1`: the call was inactive. For the molecule `CCCC(=NOCC)C1=C(O)CC(CC(C)SCC)CC1=O` (stereo not given), the call was inactive. A word on the AC50: it is the concentration giving half of the maximal activity seen. For the molecule `CCCCC(O)(Cn1cncn1)c1ccc(Cl)cc1Cl` (stereo not given), the concentration at half-maximal activity (AC50) was 69.2 µM (active).

Take `Cc1ccc(N=CN(C)C=Nc2ccc(C)cc2C)c(C)c1`: the call was inactive.

For `CCOP(=S)(OCC)Oc1nc(Cl)n(C(C)C)n1`, the call was inactive. On the same count and under the same terms, under `COC(=O)c1c(C(F)F)nc(C(F)(F)F)c(C2=NCCS2)c1CC(C)C` stands “inactive”; under `CCN(CC)c1nc(C)cc(OP(=S)(OC)OC)n1`, “inactive”.

As for `CS(=O)(=O)c1ccc(C(=O)C2C(=O)CCCC2=O)c([N+](=O)[O-])c1`, the molecule was called inactive.

In the case of `CC(C)NC(=O)N1CC(=O)N(c2cc(Cl)cc(Cl)c2)C1=O`, the call was inactive. For `CCOP(=O)(OCC)Oc1nc(Cl)c(Cl)cc1Cl`, the AC50 is 83.4 µM (active). As to `COc1cc(Cl)c(OC)cc1Cl`, the call was inactive. As for `CC(C)Nc1nc(Cl)nc(NC(C)C)n1`, the outcome was inactive.

For `Cc1cnc(C2=NC(C)(C(C)C)C(=O)N2)c(C(=O)O)c1` (stereo not given), the outcome was inactive.

For `CCNC(=O)NC(=O)C(C#N)=NOC`, the result was inactive. The same measure, in the same setting: under `CC(C)N1C(=O)c2ccccc2NS1(=O)=O` stands “inactive”.

`CO/N=C(/C1=NOCCO1)c1ccccc1Oc1ncnc(Oc2ccccc2Cl)c1F`: the AC50 is 12.7 µM (active). Turning to `COP(=O)(OC)O/C(C)=C/C(=O)N(C)C`, the molecule was classed as inactive. On the same count and under the same terms, the same measure for `CC(C)C1(C)N=C(c2ncccc2C(=O)O)NC1=O` (stereo not given): “inactive”.

For the molecule `COC(=O)NC(=S)Nc1ccccc1NC(=S)NC(=O)OC`, the call was inactive. Turning to `CC1(C)CON(Cc2ccccc2Cl)C1=O`, the call was inactive. For the molecule `O=C1C2CC=CCC2C(=O)N1SC(Cl)(Cl)Cl` (stereo not given), the result was inactive. For the molecule `Cc1c(COC(=O)[C@@H]2[C@H](/C=C(\Cl)C(F)(F)F)C2(C)C)cccc1-c1ccccc1`, the molecule was classed as inactive. `OC(c1ccc(Cl)cc1)(c1ccc(Cl)cc1)C(Cl)(Cl)Cl`: the call was inactive. For the molecule `Nc1c(Cl)c(Cl)nc(C(=O)O)c1Cl`, the result was inactive. The same measure, in the same setting: under `CC1(C)C(C(=O)OC(C#N)c2cccc(Oc3ccccc3)c2)C1(C)C` (stereo not given) stands “inactive”; under `CCCN(CC)CC1COC2(CCC(C(C)(C)C)CC2)O1` (stereo not given), “inactive”; under `Clc1nc(Cl)nc(Nc2ccccc2Cl)n1`, “inactive”. On to `CN=C=S`, for which the molecule was called inactive. For `N#Cc1c[nH]cc1-c1cccc2c1OC(F)(F)O2`, the AC50 is 50 µM (active). Regarding `CCOc1nc(C(Cl)(Cl)Cl)ns1`, the AC50 was 1.12 µM (active). For `Cn1c(-c2ccccc2)cc(-c2ccccc2)[n+]1C`, the outcome was inactive. Turning to `Nc1cnn(-c2ccccc2)c(=O)c1Cl`, the call was inactive.

Values taken from PubChem BioAssay (EPA / NIEHS).
